Cycloheximide cs = counter-screen hit for Shiga toxin inhibitors, cycloheximide. max response, %. 300,000 compounds, 12% hits. cell reporter, cycloheximide protein synthesis inhibition counterscreen; in the data active means max response mostly above about 13%, no sharp cut-off; inactive means mostly below about 14%; further: read at 38.3 µM for the half of the compounds with a filed dose; 0% is about no effect
MARV entry inh = Marburg virus entry inhibition; Potency, µM (titrated, usually from 37.8 µM), for the others: at the highest dose activity change, negative = inhibition, hits mostly inhibitors; 300,000 compounds, 1.8% hits; Marburg virus pseudotyped entry inhibition, cell reporter; calls by dose curve; tested in HEK293 cells; further: potency means the concentration at half of the fitted maximal effect; on the % scale 0 is the no-effect control and ±100 the full control effect
Lassa entry inh = blocks Lassa virus binding to or entry into cells; Lassa virus pseudotype entry inhibition, cell reporter; Potency, µM (series often up to 37.9 µM), without a hit: at the highest dose activity change, negative = inhibition, hits mostly inhibitors; 300,000 compounds, 1.2% hits; calls by dose curve; tested in HEK293 cells; further: potency means the concentration at half of the fitted maximal effect; on the % scale 0 is the no-effect control and ±100 the full control effect; nearly all actives have a fitted effect of over 50% in size
Shiga toxin inh = inhibitors of Shiga toxin in Vero cells; AID 2315; Vero cells, Shiga toxin protein synthesis inhibition reporter; 290,000 compounds, 9.2% hits; inhibition, % at 38.7 µM; in the data active means inhibition mostly above about 28%, no sharp cut-off; inactive means mostly below about 43%; further: 0% is about no effect
Numbers without * were called inactive; [ ] = another dose, or the depositor's remark. Compounds with a hit are over-represented: about 12% of the library has one in this group of screens.

Screening COc1ccccc1C(=O)Nc1nnc(S(=O)(=O)N2CCC(C)CC2)s1 returned Cycloheximide cs -2, MARV entry inh 28%[46.1 µM], Lassa entry inh inconclusive and Shiga toxin inh 5.
O=C(O)C1CCCN1S(=O)(=O)c1cccc2nsnc12 (stereo not drawn) was read as Cycloheximide cs -2, MARV entry inh 23%[46.1 µM], Lassa entry inh 27% and Shiga toxin inh -7.
Screening CC(=O)c1ccc(OCC(O)CN(C)CCOc2ccc(Br)cc2)cc1 (stereo not drawn) returned Cycloheximide cs -8, MARV entry inh 8.9µM*, Lassa entry inh inconclusive and Shiga toxin inh -4.
`Cc1ccccc1C(=O)NC(=S)N(C)C1CCCCC1` gave Cycloheximide cs 26*, MARV entry inh -6%[46.1 µM], Lassa entry inh 0%[46.1 µM] and Shiga toxin inh 31*.
For COc1cc(/C=C(\C#N)C(=O)Nc2ccccc2F)ccc1OCCN1CCOCC1 the results were Cycloheximide cs 25*, MARV entry inh 22%, Lassa entry inh 1% and Shiga toxin inh 14.
For CCc1ccc(NC(=O)C(=O)NCC2CCCO2)cc1 (stereo not drawn) the results were Cycloheximide cs 46* and Shiga toxin inh 101*.
O=C(NC(=O)c1ccccc1)Nc1ccccn1 was read as Cycloheximide cs 27 and Shiga toxin inh -2.
`Nc1ccc(-c2cc(N)n(-c3ccccc3)n2)cc1` gave Cycloheximide cs 8, MARV entry inh inconclusive, Lassa entry inh -2% and Shiga toxin inh 10.
`CC(C)OP(=O)(OC(C)C)C(Nc1ccccc1)c1cccc2c1OCO2` (stereo not drawn) gave Cycloheximide cs 23*, MARV entry inh inconclusive, Lassa entry inh 2% and Shiga toxin inh 11.
`Fc1ccc(NC(=S)Nc2ccc3nccnc3c2)cc1` gave Cycloheximide cs 38* and Shiga toxin inh 49.
For OCCC1CN(Cc2cnc(-c3ccc(Cl)cc3)nc2)CCN1C1CCCCC1 (stereo not drawn) the results were Cycloheximide cs 16* and Shiga toxin inh 28*.
CN(C)S(=O)(=O)c1cccc(NC(=O)c2ccc3nccnc3c2)c1 was read as Cycloheximide cs 20*, MARV entry inh inconclusive, Lassa entry inh -6% and Shiga toxin inh 44.
For CSc1ccc(/C=N/NC(=O)CN2CCN(Cc3ccc(C)cc3)CC2)cc1 the results were Cycloheximide cs 2, MARV entry inh -14%, Lassa entry inh -11% and Shiga toxin inh -5.
`CC(CCCC(C)(C)O)NC(=O)c1cc(COc2ccc3ncccc3c2)on1` (stereo not drawn) gave Cycloheximide cs 5, MARV entry inh -9%[46.1 µM], Lassa entry inh inconclusive and Shiga toxin inh 23.
Cc1ccn2cc(CSc3ccccc3N)nc2c1 was read as Cycloheximide cs 46*, MARV entry inh -3%, Lassa entry inh 4% and Shiga toxin inh 105*.
CC(C)CC(=O)/C=C/n1c(=S)oc2ccccc21 was read as Cycloheximide cs 2, MARV entry inh -16%, Lassa entry inh 13% and Shiga toxin inh -9.
C[C@@H]1NC(=O)[C@H](CCCN=C(N)N)NC(=O)c2cc([N+](=O)[O-])cc(I)c2OCC[C@@H](C(=O)NC(CC(=O)O)C(N)=O)NC1=O (stereo partly drawn) was read as Cycloheximide cs -5, MARV entry inh -11%, Lassa entry inh 3% and Shiga toxin inh -7.
CC1CCN(S(=O)(=O)c2cn(CC(=O)Nc3ccc(F)cc3)c(=O)c3ccccc23)CC1 was read as MARV entry inh 5.6µM* and Lassa entry inh inconclusive.
`c1ccc(-c2csc(Cc3nnc4n3CCCCC4)n2)cc1` gave Cycloheximide cs 1, MARV entry inh 19%, Lassa entry inh -1% and Shiga toxin inh 7.
Screening COc1ccc(CNC(=O)C2CSCCS2)cc1 (stereo not drawn) returned Cycloheximide cs 24*, MARV entry inh 20%, Lassa entry inh 11% and Shiga toxin inh 31.
`CCN(CC)c1ccc(/C=N/NC(=O)C2CC2)cc1` gave Cycloheximide cs 48* and Shiga toxin inh 80*.
CC(Oc1ccc(Cl)cc1Cl)c1nc(-c2ccc(NC(=O)c3ccco3)cc2)no1 (stereo not drawn) was read as Cycloheximide cs 71*, MARV entry inh inconclusive, Lassa entry inh inconclusive and Shiga toxin inh 113*.
For CCC(C)(C)NC(=O)C(c1ccncc1)N(Cc1ccc(C)cc1)C(=O)c1csnn1 (stereo not drawn) the results were Cycloheximide cs -3, MARV entry inh -1%, Lassa entry inh 1% and Shiga toxin inh 11.
Screening Cc1ccc(N2CCN(S(=O)(=O)c3c(C)nc4scc(C)n4c3=O)CC2)c(C)c1 returned Cycloheximide cs -7 and Shiga toxin inh 14.
Screening O=C(Nc1ccc(F)cc1F)c1cc2nc3c(c(C(F)(F)F)n2n1)CCCC3 returned Cycloheximide cs 26*, MARV entry inh inconclusive, Lassa entry inh 2% and Shiga toxin inh 24.
`O=C(N/N=C/C1CC=CCC1)c1ccccc1O` (stereo not drawn) gave Cycloheximide cs 29*, MARV entry inh -4%, Lassa entry inh 11% and Shiga toxin inh 39*.
For Clc1ccc(CNC2CCN(Cc3ccccc3)CC2)cc1 the results were Cycloheximide cs 1, MARV entry inh 10µM* and Lassa entry inh -18%[46.1 µM].
Screening COc1ccc(CNc2nc(-c3cccnc3)nn2C(C)=O)cc1 returned Cycloheximide cs 1, MARV entry inh 2%, Lassa entry inh 0% and Shiga toxin inh 47.
`NNC(=O)c1cncc(Br)c1` gave Cycloheximide cs 6, MARV entry inh -2%, Lassa entry inh 0% and Shiga toxin inh 37.
COc1cc(C(=O)OC2CC3CCC2(C)C3(C)C)ccc1OC(C)=O (stereo not drawn) was read as Cycloheximide cs 16* and Shiga toxin inh -4.
Screening Cc1ccccc1CNC(=O)c1c(C)oc2c1C1=NCCN1C=N2 returned Lassa entry inh 12%[46.1 µM].
O=C(NN=C1C2CC3CC(C2)CC1C3)c1ccncc1 was read as Cycloheximide cs 0, MARV entry inh 10%, Lassa entry inh 13% and Shiga toxin inh 5.
O=C(Nc1cccc(C(F)(F)F)c1)/C(=C/c1ccco1)NC(=O)c1cccs1 was read as Cycloheximide cs -2, MARV entry inh -5%, Lassa entry inh 0% and Shiga toxin inh -16.
Cc1ccc(C(=O)NC2CCCCC2)cc1 was read as Cycloheximide cs 31*, MARV entry inh 0%, Lassa entry inh 4% and Shiga toxin inh 29.
Screening COCc1cc(C)nc(Nc2ccccc2OC)c1C#N returned Cycloheximide cs -3 and Shiga toxin inh -1.
N#Cc1c(N)n(C2OC(CO)C(O)C2O)c2ncnc(N)c12 (stereo not drawn) was read as MARV entry inh 0.5µM* and Lassa entry inh 1.8µM*.
For C/C(=N\O)c1ccc2c3ccccc3n(C)c2c1 the results were Cycloheximide cs 46*, MARV entry inh 11%, Lassa entry inh inconclusive and Shiga toxin inh 105*.
`COc1ccc(CCNc2nc(-c3cccnc3)nc3ccccc23)cc1OC` gave Cycloheximide cs 7, MARV entry inh 8.9µM*, Lassa entry inh inconclusive and Shiga toxin inh -2.
`C#CCCCO/N=C1\C[C@@H](O)[C@@H](O)[C@@H]2[C@@H]3C(=O)N(Cc4ccc5c(c4)OCO5)C(=O)[C@@H]3CC[C@@H]12` gave MARV entry inh -7%[14.2 µM].
For Cc1cc(OCc2cc(C(=O)N(C)C3CCOC3)no2)cc(C)c1Cl (stereo not drawn) the results were Cycloheximide cs 49*, MARV entry inh inconclusive, Lassa entry inh inconclusive and Shiga toxin inh 78*.
For CCOC(=O)N1CCN(C(=O)c2ccccc2NC(=O)c2ccc(Br)cc2)CC1 the results were Cycloheximide cs 1, MARV entry inh inconclusive, Lassa entry inh 21% and Shiga toxin inh 15.

Assay outcomes deposited in PubChem by National Center for Advancing Translational Sciences (NCATS).
